# Rows were chosen to be rich in hits. Some 21% of all compounds tested hit in one or more screens of this group.
# CHX counter = affects cycloheximide protein synthesis inhibition readout, counter-screen; cell reporter, cycloheximide protein synthesis inhibition counterscreen; max response, %; actives 12% (n = 300,000); in the data active means max response mostly above about 13%, no sharp cut-off; inactive means mostly below about 14%; further: read at 38.3 µM for the half of the compounds with a filed dose
# Pf growth 48h = P. falciparum growth inhibition at 48 hours (one generation) | actives 5.9% (n = 310,000) | P. falciparum luciferase growth in erythrocytes, 48 h | Potency, µM (highest dose often 28.7 µM), actives largely listed as inhibitors
#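 Luminescence readout; reporter = integrated firefly luciferase in P. falciparum. RBC culture at 2% hematocrit, 0.1% parasitemia final, 37 C/5% CO2; decreased signal taken as growth inhibition.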
# Shiga inhibitor = blocks Shiga toxin action in Vero cells; inhibition, % at 38.7 µM; Vero cells, Shiga toxin protein synthesis inhibition reporter; actives 9.2% (n = 290,000); AID 2315; in the data active means inhibition mostly above about 28%, no sharp cut-off; inactive means mostly below about 43%
# NS1 inh = blocks influenza NS1 protein function. Potency, µM (highest dose often 46.1 µM). actives 0.4% (n = 270,000). AID 2326; calls by dose curve; further: actives are rising curves; nearly all actives have a fitted effect of over 50% in size
#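 OD600 was taken as the measure of yeast growth restored by compound in an NS1-expressing S. cerevisiae strain. Cells had been washed out of glucose medium and diluted 1:100 into galactose -URA medium, pH 6.0.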
# Pf growth 96h = P. falciparum growth inhibition at 96 hour, primary screen for plastid delayed-death inhibitors. P. falciparum luciferase reporter growth, 96 h. Potency, µM (doses to about 28.7 µM), hits mostly inhibitors. actives 6.9% (n = 320,000)
#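 Cell-based qHTS: luciferase-tagged P. falciparum in erythrocytes (2% hematocrit, 0.05% parasitemia final) incubated with compounds for 96 hours, 37 C, 5% CO2; luciferase detection reagent then added and luminescence measured.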
# SARS PLpro yeast = inhibitors of SARS-CoV papain-like protease in yeast; Potency, µM (series often up to 32.9 µM), actives largely listed as activators; S. cerevisiae expressing SARS-CoV PLpro, growth rescue; actives 0.19% (n = 330,000); calls by dose curve; further: nearly all actives have a fitted effect of over 55% in size
# Hits are given with their value; . = inactive; ? = inconclusive; / = not tested or not shown; + = active, no number. Unless noted, the call rests on the fitted dose curve; in most records, active means well fitted inhibition curve with a large enough effect; inconclusive means small, poorly fitted or top-dose-only effect, or another doubt; inactive means no such curve, though single readings can be large or run the other way.
SMILES,CHX counter,Pf growth 48h,Shiga inhibitor,NS1 inh,Pf growth 96h,SARS PLpro yeast
CN(C)c1ccc(NC(=O)Nc2csc3ccccc23)cc1,44.2,?,75.8,.,5.22µM,.
FC(F)(F)c1cnc2c(c1)Nc1ccccc1S2,13,.,.,.,.,.
CCOC(=O)c1cc2c(nc1C)-c1cc(Cl)cc(Cl)c1OC2O (stereo not drawn),.,6.6µM,.,.,4.7µM,.
Cc1cc(C)c(C#N)c(Oc2ccc(F)cc2)n1,.,?,.,.,.,.
Cc1ccc(S(=O)(=O)N2CCN(C(=O)c3n[nH]c4ccccc34)CC2)cc1,/,2.6µM,/,/,12µM,.
CCc1ccccc1S(=O)(=O)c1c(C)cc(C)nc1Cl,.,.,.,.,.,.
C=C1CSc2nc3ccccc3c(=O)n21,.,.,.,.,.,/
C[n+]1cccc(/C=N/NC(=O)CC23CC4CC(CC(C4)C2)C3)c1,.,?,.,.,0.59µM,.
CC(C)(C)OC(=O)NC(Cc1ccccc1)C(O)c1ccco1 (stereo not drawn),.,/,.,/,/,/
NS(=O)(=O)c1ccc2nc(NC(=O)c3ccc4c(c3)OCCO4)sc2c1,.,.,.,.,.,.
CCCCOc1ccc(CSC2=NCCN2)cc1[N+](=O)[O-],.,?,.,.,13.1µM,.
CCc1ccc(C(=O)COC(=O)c2cc([N+](=O)[O-])ccc2N2CCOCC2)cc1,/,?,/,/,?,.
NS(=O)(=O)c1ccc(N2C(=O)C(=O)/C(=C(/O)c3ccccc3)C2c2ccc(Cl)cc2)cc1 (stereo not drawn),11.2,.,.,?,.,.
Nc1nc(-c2cc(-c3ccccc3)no2)cs1,32,.,69,.,.,.
CCOc1ccc(-n2nc3ccc(N)cc3n2)cc1,36,.,31,.,.,.
COc1ccc(NC(=O)CSc2nc3ccccc3c(=O)n2CCCN2CCCCC2)c(OC)c1,.,/,.,.,9.28µM,.
O=C1c2ccccc2CCC12N=NCC2c1ccc(Br)cc1 (stereo not drawn),.,/,.,.,2.33µM,.
Cc1ccc(OC(=O)C2CCN(C(=O)c3ccccc3C)CC2)c(Br)c1,/,.,/,/,.,.
CN(C(=O)Cc1c(C(=O)O)n(C)c2ccccc12)c1cccc(C(F)(F)F)c1,.,.,.,.,.,.
CC(C)Oc1ccc(C(=O)Nc2ccc(N3CCN(C(=O)c4ccco4)CC3)cc2)cc1,.,?,.,.,?,.
CC(C)(C)C(=O)c1cn(CC(=O)NCc2ccco2)c2ccccc12,36,.,96,.,.,.
CCN(CC(=O)NCc1ccc(F)cc1)C(=O)c1ccc(COc2ccccc2)cc1,52.2,.,99.0,.,.,.
CCCn1c(=O)c2c(nc3n2CCCN3Cc2ccccc2)n(C)c1=O,.,?,.,.,13µM,.
CCN(CC)C(=O)COc1ccc(-c2nnc(Nc3ccc(OC)c(C(=O)NC)c3)c3ccccc23)cc1,.,?,.,.,10µM,.
CCCn1c(=O)c2c(nc3n2CC(C)CN3Cc2ccccc2)n(C)c1=O (stereo not drawn),.,?,.,.,?,.
SMILES,CHX counter,Pf growth 48h,Shiga inhibitor,NS1 inh,Pf growth 96h,SARS PLpro yeast
CN(C)CC(CCC(CN(C)C)C(=O)c1ccccc1)C(=O)c1ccccc1 (stereo not drawn),.,6.57µM,.,.,13.1µM,.
COc1cccc(C(=O)Nc2cccc3cccnc23)c1OC,22.2,.,/,.,.,.
CSc1nnc(-c2cc[n+](C)cc2)n1CCO,.,.,.,.,.,.
O=C(NCCc1c[nH]c2ccccc12)c1cc([N+](=O)[O-])cc([N+](=O)[O-])c1,.,.,.,.,.,.
O=C(Nc1ccccc1F)c1ccc(OCc2ccccc2)cc1,48.7,.,86.4,.,.,.
Nc1c(C(=O)NC2CCCCC2)c2nc3ccccc3nc2n1/N=C/c1ccco1,.,.,.,.,9.3µM,.
CC(C)(C)C(=O)NC(=S)Nc1sc2c(c1C#N)CCCCC2,19,.,.,.,.,.
O=C(Cn1nc(-c2ccc(Cl)cc2)c2ccccc2c1=O)NN1CCOCC1,.,.,.,.,.,.
O=[N+]([O-])c1ccc(/C=N/n2cnc3ccccc32)s1,.,5.86µM,.,.,?,.
COc1ccc(-n2c(CCc3ccccc3)nnc2SCC(=O)c2ccc(Cl)cc2)cc1,.,13.1µM,.,?,?,.
c1ccc(Nc2nc(-c3ccccc3)ns2)cc1,52,.,82,.,.,.
COc1c2c(nc3occc13)C(CCC(C)(C)O)(OC)C(O)CC2 (stereo not drawn),.,.,.,.,?,.
N#C/C(=N\Nc1ccc([N+](=O)[O-])cc1)C(N)=S,41.0,.,88.0,.,?,.
CC(C)(C)c1cc(C(=O)N/N=C/c2ccccn2)n[nH]1,21,.,53,.,.,.
COc1cc(NC(=O)CC(C)C)ccc1NC(=O)c1ccco1,/,/,/,.,/,/
N=c1c2c(-c3ccccc3)c(-c3ccccc3)n(Cc3ccco3)c2ncn1Cc1ccco1,.,3.7µM,.,.,?,.
CC(=O)c1cccc(Nc2c([N+](=O)[O-])c(=O)oc3ccccc23)c1,.,.,.,.,?,.
C[N+](C)(C)CCCl,.,/,.,/,/,/
N=c1oc2cc(O)ccc2cc1C(=O)Nc1ccc(Cl)cc1,42.9,.,114.3,.,.,.
O=C(Nc1ccccc1N1CCOCC1)c1ccc(Cl)nc1,.,.,.,/,?,.
Cc1cccc(NC(=O)c2ccc([N+](=O)[O-])o2)n1,25,?,.,.,10µM,.
CCOc1ccccc1NC(=O)Nc1ccccn1,.,?,.,.,?,.
CC(NC(=O)Cc1ccc(Br)cc1)c1ccccc1 (stereo not drawn),.,.,.,.,?,.
COc1ccccc1NNC(=O)c1cc(C(C)(C)C)nn1Cc1ccccc1,29.8,?,60.5,.,?,.
CCOC(=O)C1=C(C)NC(=O)NC1c1cc(Br)c(O)c(OC)c1 (stereo not drawn),.,.,.,?,.,.
Cc1nn(-c2ccccc2)c(Cl)c1C1C(C#N)=C(N)Oc2c1c(C)nn2-c1ccccc1 (stereo not drawn),.,10µM,.,.,10µM,.
Cc1ccc(-n2nc(C)c3c2OC(N)=C(C#N)C3c2ccccc2F)cc1 (stereo not drawn),.,?,.,.,?,.
COc1ccc(NC(=O)c2ccco2)cc1NC(=O)COc1ccccc1,.,.,.,.,.,.
CC(C)c1nnc(NC(=O)CCC(=O)N2CCC(Cc3ccccc3)CC2)s1,.,.,.,.,?,.
